KB-V1 cytotox = qHTS assay for MDR1-selective chemotherapeutics: Primary screen using the drug-selected MDR subline cells KB-V1; KB-V1 MDR cells viability, CellTiter-Glo, 72 h; Potency, µM (series often up to 46.1 µM), hits mostly cytotoxic; 3.4% of 400,000 active; further: nearly all actives have a fitted effect of over 60% in size
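Cells of the MDR subline KB-V1 are plated, dosed with compound at multiple concentrations, and incubated 72 h at 37 degrees C; CellTiter-Glo is then added and luminescence read after 10 min.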
DT40 TDP1 CPT = qHTS for Inhibitors of human tyrosyl-DNA phosphodiesterase 1 (TDP1): qHTS in cells in presence of CPT; chicken DT40 Tdp1-/-;hTDP1 cells + 20 nM CPT, ATP luminescence, 48 h; Potency, µM (titrated, usually from 46.2 µM), usual class: inhibitors; 12% of 420,000 active; AID 686979, 2013; further: nearly all actives have a fitted effect of over 55% in size
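Chicken DT40 Tdp1-/- cells complemented with human TDP1, 400 cells/well, exposed to compounds plus 20 nM camptothecin for at least 48 h at 37 C; viability read as ATP content by CellTiter-Glo luminescence.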
TDP1 cell noCPT = qHTS for Inhibitors of human tyrosyl-DNA phosphodiesterase 1 (TDP1): qHTS in cells in absence of CPT | DT40 Tdp1-/- hTDP1 cells, no CPT, ATP luminescence, 48 h | Potency, µM (doses to about 46.2 µM), usual class: inhibitors | 15% of 420,000 active | AID 686978, 2013; further: nearly all actives have a fitted effect of over 55% in size
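Luminescent ATP content (CellTiter-Glo) served as the growth readout. Knockout chicken DT40 cells expressing human TDP1 were exposed to compounds without camptothecin for a minimum 48 hr at 37 °C.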
HT1080 IDH1KD tx = qHTS for induction of synthetic lethality in tumor cells producing 2HG: qHTS for the HT-1080-IDH1KD cell line; HT-1080 IDH1 knockdown viability, ATP luminescence, 48 h; Potency, µM (titrated, usually from 46.1 µM), usual class: cytotoxic; 2% of 360,000 active; AID 686971, 2013
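CellTiter-Glo luminescence after 48 h compound exposure at 37 degrees C of IDH1-knockdown HT-1080 cells in 5% FBS RPMI. %Activity scaled between DMSO wells and cell-free media wells, with curves fitted and assigned curve classes.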
KB-3-1 tox = qHTS assay for MDR1-selective chemotherapeutics: Primary screen using the parental adenocarcinoma cell KB-3-1; KB-3-1 viability, CellTiter-Glo ATP luminescence, 72 h; Potency, µM (titrated, usually from 46.1 µM), most hits filed as cytotoxic; 1.4% of 400,000 active; further: nearly all actives have a fitted effect of over 60% in size
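Multi-concentration cytotoxicity screen in KB-3-1 cells grown in DMEM lacking phenol red with 10% FBS. After 72 h at 37 °C with compound, ATP-dependent luminescence was recorded.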
HT1080NT lethal = qHTS for induction of synthetic lethality in tumor cells producing 2HG: qHTS for the HT-1080-NT fibrosarcoma cell line; HT-1080-NT fibrosarcoma viability, CellTiter-Glo ATP luminescence, 48 h; Potency, µM (doses to about 46.1 µM), most hits filed as cytotoxic; 1.6% of 360,000 active;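 further: NT is the 2HG producing partner of a matched IDH1 knockdown line; nearly all actives have a fitted effect of over 55% in size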
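Toxicity toward the 2HG-producing NT line was scored as %Activity, normalised to DMSO and no-cell wells, from CellTiter-Glo luminescence after 48 hours' treatment.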
Each line names hits and unclear results; the compound was inactive in the other large screens. A selection: hits, their analogues and other compounds. The true share with any hit is near 19%. The call rests on the fitted dose curve; in most records, active means well fitted curve in the direction sought with a large enough effect; inconclusive means small, poorly fitted or top-dose-only effect, or another doubt; inactive means no such curve, though single readings can be large; an effect the other way counts as inactive or inconclusive.

FC(F)(F)Oc1ccccc1C(c1nnnn1C1CCCC1)N1CCN(C/C=C/c2ccccc2)CC1 (configuration not stated)	KB-V1 cytotox inconclusive, DT40 TDP1 CPT inconclusive, TDP1 cell noCPT 16.4µM, HT1080 IDH1KD tx inconclusive, HT1080NT lethal inconclusive
COCCN1C(=O)c2[nH]nc(-c3ccccc3O)c2C1c1ccc(OCc2ccccc2)c(OC)c1 (configuration not stated)	DT40 TDP1 CPT inconclusive, TDP1 cell noCPT 8.2µM (no result: KB-V1 cytotox, HT1080 IDH1KD tx, KB-3-1 tox, HT1080NT lethal)
CC(/C=N/NC(=O)c1cc(-c2ccc(Cl)cc2)nc2ccccc12)=C\c1ccco1	KB-V1 cytotox 0.92µM, DT40 TDP1 CPT 2.91µM, TDP1 cell noCPT 3.26µM, HT1080 IDH1KD tx 0.82µM, KB-3-1 tox 1.03µM, HT1080NT lethal inconclusive
CS(=O)(=O)N1CCc2ccc(NC(=O)C3CCCO3)cc2C1 (configuration not stated)	none
CCOc1cc2[nH]c(=S)n(C(C)C)c(=O)c2cc1OCC	KB-V1 cytotox inconclusive, DT40 TDP1 CPT 18µM, TDP1 cell noCPT inconclusive
CSc1ccc(CN(C)CC(=O)NCCc2ccccc2)cc1	KB-V1 cytotox inconclusive
O=C(NC(=S)N1CCN(c2ccc([N+](=O)[O-])cc2)CC1)c1ccccc1	DT40 TDP1 CPT inconclusive, TDP1 cell noCPT 3.3µM
COc1ccc(N2CCN(C(=O)Nc3cn(CC(C)C)c(=O)c4ccccc34)CC2)cc1	TDP1 cell noCPT 15µM (no result: HT1080 IDH1KD tx, HT1080NT lethal)
COc1ccccc1CN1CCN(Cc2ccc3ccccc3c2)CC1	DT40 TDP1 CPT inconclusive, TDP1 cell noCPT inconclusive
Cc1ccc(N=C2NC(=O)/C(=C\c3ccco3)S2)cc1	TDP1 cell noCPT inconclusive
Cc1[nH]c2ccccc2c1C(=O)COC(=O)c1ccccc1O	none
COc1ccc(Cc2c(-c3ccc(OC)c(OC)c3)nc3ccc(C)cn23)c(C)c1	DT40 TDP1 CPT inconclusive, TDP1 cell noCPT 16µM, HT1080 IDH1KD tx inconclusive
CCC1Oc2ccc(C)cc2N(CC(=O)N(Cc2ccc(C)o2)C2CC(C)(C)NC(C)(C)C2)C1=O (configuration not stated)	KB-V1 cytotox inconclusive, DT40 TDP1 CPT 18µM, TDP1 cell noCPT inconclusive, HT1080 IDH1KD tx inconclusive, KB-3-1 tox inconclusive, HT1080NT lethal 16µM
CCN(C(=O)CSc1nc2ccccc2nc1Cc1ccc(F)cc1)c1cccc(C)c1	DT40 TDP1 CPT inconclusive, TDP1 cell noCPT inconclusive (no result: HT1080 IDH1KD tx, HT1080NT lethal)
COc1cccc(C(=O)NCC2Cc3cccc(-c4cccnc4)c3O2)c1 (configuration not stated)	TDP1 cell noCPT inconclusive (no result: KB-V1 cytotox, HT1080 IDH1KD tx, KB-3-1 tox, HT1080NT lethal)
CCCOc1ccc(NC(=O)CC2C(=O)N(Cc3ccccc3)C(=S)N2Cc2cccs2)cc1 (configuration not stated)	KB-V1 cytotox inconclusive, DT40 TDP1 CPT 9.2µM, TDP1 cell noCPT 20.6µM, KB-3-1 tox inconclusive
Cn1nnnc1SCCNCc1ccccc1OCc1ccc(Cl)cc1	DT40 TDP1 CPT inconclusive, TDP1 cell noCPT 16µM, HT1080 IDH1KD tx inconclusive, HT1080NT lethal inconclusive
Cc1nc([N+](=O)[O-])c(N2CCOCC2)n1Cc1ccccc1	none
Cc1[nH]c2ccccc2c1C(=O)COc1ccccc1F	TDP1 cell noCPT inconclusive
O=C1/C(=C/c2cccnc2)SC(=S)N1Cc1ccco1	KB-V1 cytotox 21µM, DT40 TDP1 CPT 23µM, TDP1 cell noCPT 21µM, HT1080 IDH1KD tx inconclusive, KB-3-1 tox 13µM
N=c1n(CCN2CCCCC2)c2ccccc2n1CC(O)COc1ccccc1 (configuration not stated)	DT40 TDP1 CPT 18.4µM, TDP1 cell noCPT 14.6µM, HT1080 IDH1KD tx inconclusive, KB-3-1 tox inconclusive, HT1080NT lethal 14.6µM
CCOC(=O)C1CCCN(/C=C2\SC(=S)N(CC)C2=O)C1 (configuration not stated)	TDP1 cell noCPT inconclusive
COc1ccc(CCNC(=O)CN(Cc2ccc(Cl)cc2)S(C)(=O)=O)cc1	KB-V1 cytotox inconclusive, TDP1 cell noCPT inconclusive
COc1cc(/C=C2\SC(=Nc3ccc(O)cc3)NC2=O)cc(OC)c1O	DT40 TDP1 CPT 21µM, TDP1 cell noCPT 5.2µM, HT1080 IDH1KD tx inconclusive, KB-3-1 tox inconclusive, HT1080NT lethal inconclusive
COCCN(C(=O)COC(=O)CNC(=O)c1cccs1)c1c(N)n(Cc2ccccc2)c(=O)[nH]c1=O	none

Screens deposited in PubChem by National Center for Advancing Translational Sciences (NCATS).
